This is part of a sample that, as a whole, favours compounds with a hit. Of some 83,000 tested, about 20% had one in any assay.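 Assay: single dose, 48 h. Readout: percent growth (0 = no net growth; negative = cell death). Active: <10.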 Unmarked numbers belong to inactive results. Active and inactive are the calls of the source.

In the experiment the test system is MOLT-4 leukemia. The experiment is described as follows: NCI-60 one-dose screen, 48 h (100 = growth as untreated, 0 = no growth, -100 = all killed). The settings on record: 10 µM unless noted.
For `COc1cnc2c(c1)C(=O)c1c-2n(CCCN2CCNCC2)c(=O)c2cc(Cl)ccc12`, the growth is -54.2% (active).

In the case of `c1coc(CNc2c3ccccc3nc3ccccc23)c1`, the growth is 27.2%.

Regarding `Cn1cnc([N+](=O)[O-])c1S(=O)(=O)Oc1ccccc1`, the growth is 76.5%.

With `O=c1c2cc(Br)cc(Br)c2nc(-c2ccc(Cl)cc2)n1/N=C\c1ccccc1F`, the growth is 74%.

In the case of `CC1=CC(=O)OC1C/C=C(\C)CCC1[C@@]2(C)CCC[C@@](C)(C(=O)O)C2CC[C@@]1(C)O` (stereo partly drawn), the growth is 114%.

With `Cn1cnc([N+](=O)[O-])c1S(=O)(=O)Oc1cccc2ccccc12`, the growth was 32.8%.

For `COc1ccccc1CNCCCN1C(=O)c2ccc3c4c(ccc(c24)C1=O)C(=O)N(CCCOCCCCOCCCN)C3=O`, the growth is -9.44% (active).

Turning to `COc1cc(NCC(O)CN(CC(C)C)CC(C)C)c2ncccc2c1` (stereo not drawn), the growth is 74.9%.

Consider `CC(C)(CCc1ccccn1)C(=O)CCCc1ccccn1`, for which the growth is 101%.

On to `COc1cccc(-c2nc3sccn3c2-c2ccnc(NCCN3CCCN(C)S3(=O)=O)n2)c1`, for which the growth is 82.8%.

For `Cc1ccc(NC(=O)c2sc3nc4c(cc3c2N)C(=O)CCC4)cc1Cl`, the growth was 108%.

For the compound `COc1ccc(NC(=O)c2sc3c(=O)[nH]c(C(F)(F)F)nc3c2C)cc1`, the growth is 89.7%.

In the case of `CCC1=CC2CN(C1)Cc1c([nH]c3ccccc13)[C@@](C(=O)OC)(c1cc3c(cc1OC)N(C)[C@H]1[C@@](O)(C(=O)OC)[C@H](OC(C)=O)[C@]4(CC)C=CCN5CC[C@]31[C@@H]54)C2` (stereo partly drawn), the growth was 6.56% (active).

For `CN1C2CCC1/C(=C\c1ccc(Cl)cc1)C(=O)/C2=C/c1ccc(Cl)cc1`, the growth was 16.4%.

For the compound `CC(C)[C@@]12C[C@@H](OC(=O)[C@H]3CO3)[C@@](C)(O1)[C@@H]1CC[C@@H](C)[C@H]1[C@@H]2OC(=O)/C=C/c1ccccc1`, the growth is 72.8%.

With `OCCN(CCO)c1ccc2ccccc2c1`, the growth is 98.8%.

With `O=C(NCCN1CCCC1)n1cc(-c2ccncc2)c(-c2cc(O)cc(Cl)c2)n1`, the growth is 82.7%.

As for `CC1=C(/C=C/C(C)=C/C=C(C(=O)O)\C(C)=C\C(=O)O)C(C)(C)CCC1`, the growth is 86.3%.

For the compound `O=C1/C=C/[C@@H](O)[C@@H]2C[C@@H](O)C[C@H]2/C=C/CCC[C@H]([C@@H](O)CO)O1`, the growth was 103%.

On to `O=C1C(Cl)=C(Nc2cccc3ccccc23)C(=O)c2ccccc21`, for which the growth was 64.9%.

On to `Cc1ccc2c(C)c3c(ccc4ccccc43)c[n+]2c1`, for which the growth was 61.3%.

As for `Nc1c(C(=O)C[C@@H](N)CO)ccc2c1C(=O)CCO2`, the growth was 33.4%.

As to `COc1ccc2c(c1)sc1nc(-c3ccccc3)c(-c3cccc4ccccc34)n12`, the growth is 27.1%.

For `CCOc1cc(/C=N\NC(=O)C[N+](C)(C)C)ccc1O`, the growth was 28.5%.

Regarding `C=C1C(=O)O[C@H]2[C@H]1CC/C(COC(=O)NCc1cn(C)c3ccccc13)=C\CC[C@@]1(C)O[C@@H]21`, the growth is -15.4% (active).

As for `CCCCCCCC/C=C/CCCCCCCC1=NC(C)(C)CN1C(C)C`, the growth is -63.2% (active).

Regarding `Clc1ccc(-c2nc(-c3cccs3)no2)cc1`, the growth is 96.3%.

On to `C=CCOC(=O)C1=C(C)NC2=C(C(=O)CC(C)(C)C2)C1c1ccc(OC)cc1` (stereo not drawn), for which the growth is 89.7%.

As for `COc1ccc(/C=C(\C#N)c2cc(OC)c(OC)c(OC)c2)cc1`, the growth is 8.39% (active).

In the case of `CCOC(=O)C#Cc1c(C(=O)OCC)nnn1[C@@H]1O[C@H](COC(C)=O)[C@@H](OC(C)=O)[C@H]1OC(C)=O`, the growth was 79.9%.

Consider `CCOC(=O)c1ccc(NC(=O)CSC(N)=O)cc1`, for which the growth is 84.6%.

As to `COc1cc(-c2nc(-c3ccc(-c4nc5ccc(F)cc5[nH]4)cc3)no2)cc(OC)c1OC`, the growth was 21.1%.

Regarding `Nc1ccc(C2=NNC(=O)Cc3cc4c(cc32)OCCO4)cc1Cl`, the growth is 34.8%.

Take `COc1cc(/C=C2\CN(C(=O)OC(C)(C)C)C/C(=C\c3ccc(O)c(OC)c3)C2=O)ccc1O`: the growth is 47.4%.

For the compound `CCN1C(=O)N(CC)C2C1N=C(SC)N2/N=C/C=C/c1ccccc1OC` (stereo not drawn), the growth is 14.7%.

Consider `N#CCCn1cnc2c(N)ncnc21`, for which the growth is 92.1%.

For `COc1ccc(C2c3cccn3-c3ccccc3N2C(C)=O)cc1` (stereo not drawn), the growth is 1.08% (active).

As for `COc1ccccc1/C=C/C(=O)CCC(=O)O`, the growth was 100%.
